Paper PMC5540273 (PLoS ONE, 2017)

How the values were obtained:
Details in all cases: concentration: 1 μM, replicates: in singlicate; n = 1
[1] = tested on: T1, MLK1
T1 construct: gene MAP3K9

[2] = tested on: MLK2
[3] = tested on: MLK3
[4] = tested on: MRCKA
[5] = tested on: T2, MRCKB
T2 construct: gene CDC42BPB

[6] = tested on: MST1R
[7] = tested on: T3, MST1
T3 construct: gene STK4

[8] = tested on: T4, MST2
T4 construct: gene STK3

[9] = tested on: T5, MST3
T5 construct: gene STK24

[10] = tested on: MST4
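Further: KINOMEscan kinase panel screen.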

Compound	%Inh [1] [%]	%Inh [2] [%]	%Inh [3] [%]	%Inh [4] [%]	%Inh [5] [%]	%Inh [6] [%]	%Inh [7] [%]	%Inh [8] [%]	%Inh [9] [%]	%Inh [10] [%]
CC(C)c1nc(-c2cccc(NS(=O)(=O)c3c(F)cccc3F)c2F)c(-c2ccnc(Nc3ccc(N4CCOCC4)nc3)n2)s1 [GSK2008607]	96.3	100	92.7	0	0	82	55	0	63	39
c1ccc(Oc2ccc(Nc3ccnc4cc(-c5ccc(CNCCN6CCOCC6)o5)ccc34)cc2)nc1 [GW567145]	0	0	0	0	0	16	0	0	11	0
CCS(=O)(=O)c1ccc(OC)c(Nc2nccc(-c3c(-c4cccc(NC(=O)c5c(F)cccc5F)c4)nn4ncccc34)n2)c1 [GSK326180]	0	0	0	24	11	0	21	28	0	0
CC(=O)Nc1nc2cnc(Nc3cc(NC(=O)c4cccc(C5(C#N)CC5)c4Cl)ccc3C)nc2s1	4	10	0	5	0	13	0	12	6	0
O=C(Nc1n[nH]c2nc(-c3ccc(O)cc3)ccc12)C1CC1 [SB-710363]	0	0	0	0	0	0	0	0	0	9
Cl.Cl.NCC(NC(=O)c1cc(-c2ccccc2)c(-c2ccnc3[nH]ccc23)s1)c1ccccc1 (centres unmarked) [GSK1321561]	0	23	11	73	90.7	42	0	0	0	27
C[C@@H](Oc1cc(-n2cnc3cc(-c4ccnc(NCCS(C)(=O)=O)c4)ccc32)sc1C(N)=O)c1ccccc1Cl [GSK907232]	14	20	42	0	8	57	64	0	0	4
Cc1ccc(C(=O)N2CC[C@@H](O)C2)cc1-n1c(C)cc(OCc2ccc(F)cc2F)c(Br)c1=O	0	5	0	0	0	3	0	5	5	0
Nc1ncnc2c1nc(-c1ccccc1)n2-c1ccccc1 [SKF-97293]	16	2	0	0	0	18	21	20	0	24
COc1cccc(C2=C(Nc3ccc(Cl)c(C(=O)O)c3)C(=O)NC2=O)c1 [SB-390769]	4	0	0	12	0	100	25	51	0	96.3
CCCCc1nn2ncccc2c1-c1ccnc(Nc2ccc(N3CCN(C)CC3)cc2)n1 [GW684941]	0	5	0	19	17	45	0	0	1	0
COc1cc(Nc2nccc(-c3c(-c4cccc(NC(=O)c5c(F)cccc5F)c4)nn4ncccc34)n2)cc(OC)c1OC [GSK327238]	9	39	50	100	98.9	79	96.6	92.1	64	42
CN(C)Cc1ccc(-c2ccc3c(Nc4ccc(Oc5ccccn5)cc4)ccnc3c2)o1 [GW567148]	0	0	1	0	0	41	14	0	0	0
Fc1ccc(-c2ncn(C3CCNCC3)c2-c2ccnc(Oc3ccc(-c4ccccc4)cc3)n2)cc1 [SB-245391]	52	46	0	26	59	0	27	30	14	31
Cl.Cl.NCC(C(=O)Nc1cc(Br)c(-c2ccnc3[nH]ccc23)s1)c1ccccc1 (centres unmarked) [GSK1269851]	0	18	11	0	25	47	0	7	0	11
Cc1ccc(F)c(C(=O)Nc2cccc(-c3nn4ccccc4c3-c3ccnc(Nc4cccc(F)c4)n3)c2)c1F [GSK361061]	14	42	31	22	24	34	34	0	2	15

Compound	%Inh [1] [%]	%Inh [2] [%]	%Inh [3] [%]	%Inh [4] [%]	%Inh [5] [%]	%Inh [6] [%]	%Inh [7] [%]	%Inh [8] [%]	%Inh [9] [%]	%Inh [10] [%]
Oc1cc(Nc2ccnc3cc(I)ccc23)ccc1F [GW552771]	0	13	0	0	0	28	9	0	2	0
O=C(O)C(F)(F)F.O=C(O)C(F)(F)F.O=c1[nH]ccc2nc(N[C@@H]3CCCNC3)nc(Nc3ccc(S(=O)(=O)N4CCOCC4)cc3)c12 [GSK2177277]	96.4	83	98.4	35	80	57	99.3	41	97.5	98.9
CC(=O)N1CCN(c2ccc(Nc3nccc(-c4sc(C(C)C)nc4-c4cccc(NS(=O)(=O)c5cccc(Cl)c5)c4)n3)cn2)CC1 [GSK1660437]	33	33	46	0	0	15	4	0	6	1
COCCOCCOc1cc2ncc3c4ccc(C#N)cc4[nH]c3c2cc1OC	22	0	53	12	24	0	12	76	0	0
COc1cc2c(cc1OCCN1CCNCC1)ncc1c3ccc(C#N)cc3[nH]c21	0	0	0	6	0	9	0	60	12	28
COC(=O)Nc1nc2ccc(Oc3ccc(NC(=O)Nc4cc(C(F)(F)F)ccc4F)cc3)cc2n1C.Cl [GW692089]	0	0	19	0	0	14	0	0	3	0
CN(C)S(=O)(=O)c1cc(-c2ccc3nccc(-c4cccc(S(N)(=O)=O)c4)c3c2)cnc1N [GSK1669921]	0	22	0	0	0	32	20	2	5	6
O=C(NC1CCN(c2ccnc(Nc3ccc(F)cc3)n2)C1)c1cc2ccccc2s1 (centres unmarked) [GSK1379716]	0	0	29	10	5	34	9	0	0	0
NCCCC(NC(=O)c1cc(Br)c(-c2ccnc3[nH]ccc23)s1)c1ccccc1.O=C(O)C(F)(F)F.O=C(O)C(F)(F)F (centres unmarked) [GSK1287544]	0	15	0	63	98.8	17	0	0	0	11
O=C(Nc1n[nH]c2cc(-c3ccoc3)ccc12)C1CC1 [SB-738481]	0	0	6	1	0	0	0	25	0	0
O=c1[nH]cc(-c2ccc(N3CCOCC3)cc2)c2sc(-c3cn[nH]c3)cc12 [GSK2276055]	0	0	0	0	0	31	0	32	29	0
CN(c1ccc(NC(=O)Nc2cc(C(F)(F)F)ccc2F)cc1)c1ccnc(Nc2ccc(S(N)(=O)=O)cc2)n1 [GW809893]	75	34	66	0	0	99.7	80	2	29	28
COc1cc(Nc2nccc(N3CCC(NC(=O)c4cc5ccccc5s4)C3)n2)cc(OC)c1OC (centres unmarked) [GSK1379760]	58	46	53	11	0	39	9	0	11	100
FC(F)(F)c1ccc(/C=C/c2cncnc2Nc2ccc3[nH]c(Cc4ccccc4)nc3c2)cc1 [GW709199]	19	11	1	31	26	0	2	0	0	0
Cn1cc(-c2[nH]c3cc(NC(=O)[C@H](N)C4CCCCC4)cc4c3c2C=NNC4=O)cn1	88	69	83	0	0	15	27	99.1	55	97.5
COc1cc(Nc2nccc(-c3c(-c4cccc(NC(=O)c5c(F)cccc5F)c4)nn4ccccc34)n2)cc(OC)c1OC [GSK323521]	28	56	17	0	0	6	92.1	39	33	33
